According to PubChem BioAssay (Tox21):
Values joined by “and” are separate entries in the source; they are usually repeats but may differ in a detail not shown here. Identical values can stand only once. Results filed as inconclusive are left out. Where a call stands in place of a potency, no number is given. Where a structure was tested more than once in an assay, its records may differ in their call. Active and inactive are the calls of the source. Unless noted, calls follow the shape of the dose curve; as a rule, active = well fitted curve in the direction sought with a large enough effect in the repeat runs; inconclusive = weak or mixed curves; inactive = no such curve, though single readings can be large; an effect the other way counts as inactive or inconclusive.

Key:
[1] = qHTS assay to identify aromatase inhibitors - cell viability counter screen (AID 743084);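 also: cells stimulated with testosterone during compound exposure; nearly all actives have a fitted effect of over 55% in size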; also: potency is read from the fitted curve at half-maximal effect
[2] = target: Aryl hydrocarbon receptor (Homo sapiens) (UniProt P35869); experiment: qHTS assay to identify small molecule that activate the aryl hydrocarbon receptor (AhR) signaling pathway (AID 743085); also: nearly all actives have a fitted effect of over 15% in size; also: potency is read from the fitted curve at half-maximal effect;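 as to activation: HG2L7.5c1 human HepG2 liver cells with stably integrated DRE-driven firefly reporter; series mostly up to about 70 µM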
Chain of Aryl hydrocarbon receptor (Homo sapiens) (P35869 whole entry, looked up): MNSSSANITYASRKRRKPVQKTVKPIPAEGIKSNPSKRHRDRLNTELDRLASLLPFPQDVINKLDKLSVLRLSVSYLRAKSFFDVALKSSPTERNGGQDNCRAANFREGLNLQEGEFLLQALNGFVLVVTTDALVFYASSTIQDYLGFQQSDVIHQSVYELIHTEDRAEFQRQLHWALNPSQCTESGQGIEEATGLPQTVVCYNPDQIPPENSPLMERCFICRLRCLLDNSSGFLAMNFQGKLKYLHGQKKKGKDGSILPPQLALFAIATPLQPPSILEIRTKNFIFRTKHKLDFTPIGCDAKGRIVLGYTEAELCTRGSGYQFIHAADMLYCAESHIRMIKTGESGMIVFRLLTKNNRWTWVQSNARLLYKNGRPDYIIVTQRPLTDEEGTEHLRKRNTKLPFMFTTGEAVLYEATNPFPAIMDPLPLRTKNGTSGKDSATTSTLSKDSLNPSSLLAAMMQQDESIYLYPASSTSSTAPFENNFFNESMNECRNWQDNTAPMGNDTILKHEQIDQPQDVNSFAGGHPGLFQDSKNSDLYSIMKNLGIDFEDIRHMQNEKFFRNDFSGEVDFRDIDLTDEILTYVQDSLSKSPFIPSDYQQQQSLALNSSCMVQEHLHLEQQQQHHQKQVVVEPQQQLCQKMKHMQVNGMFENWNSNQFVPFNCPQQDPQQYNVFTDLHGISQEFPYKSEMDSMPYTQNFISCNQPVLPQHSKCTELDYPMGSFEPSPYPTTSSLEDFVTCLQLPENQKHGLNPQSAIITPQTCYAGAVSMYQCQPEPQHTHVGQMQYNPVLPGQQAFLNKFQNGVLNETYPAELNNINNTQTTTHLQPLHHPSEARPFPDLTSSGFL
Summary of the method: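 Luminescence read-out: ONE-Glo reagent, 30 min at room temperature, in HG2L7.5c1 HepG2 reporter cells treated 24 h at 37C. Viability was measured beforehand by CellTiter-Fluor fluorescence after 30 min at 37C.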

[3] = qHTS assay to identify small molecule that activate the aryl hydrocarbon receptor (AhR) signaling pathway - cell viability counter screen (AID 743086); also: nearly all actives have a fitted effect of over 45% in size; also: potency is read from the fitted curve at half-maximal effect
Summary of the method: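 HepG2-AhR-luc (HG2L7.5c1) cells, 4000/well, were preincubated 5 h at 37C, exposed to compound in qHTS format for 24 hr at 37C, then given CellTiter-Fluor for 30 min; viability was read as fluorescence in the reporter wells.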

[4] = target: Peroxisome proliferator-activated receptor gamma (Homo sapiens) (UniProt P37231); experiment: qHTS assay to identify small molecule agonists of the peroxisome proliferator-activated receptor gamma (PPARg) signaling pathway (AID 743094; active = well fitted activation curve with a large enough effect in the signal ratio in the repeat runs, not every such curve was filed as active; the % refers to the signal ratio)
Chain of Peroxisome proliferator-activated receptor gamma (Homo sapiens) (P37231 whole entry, looked up): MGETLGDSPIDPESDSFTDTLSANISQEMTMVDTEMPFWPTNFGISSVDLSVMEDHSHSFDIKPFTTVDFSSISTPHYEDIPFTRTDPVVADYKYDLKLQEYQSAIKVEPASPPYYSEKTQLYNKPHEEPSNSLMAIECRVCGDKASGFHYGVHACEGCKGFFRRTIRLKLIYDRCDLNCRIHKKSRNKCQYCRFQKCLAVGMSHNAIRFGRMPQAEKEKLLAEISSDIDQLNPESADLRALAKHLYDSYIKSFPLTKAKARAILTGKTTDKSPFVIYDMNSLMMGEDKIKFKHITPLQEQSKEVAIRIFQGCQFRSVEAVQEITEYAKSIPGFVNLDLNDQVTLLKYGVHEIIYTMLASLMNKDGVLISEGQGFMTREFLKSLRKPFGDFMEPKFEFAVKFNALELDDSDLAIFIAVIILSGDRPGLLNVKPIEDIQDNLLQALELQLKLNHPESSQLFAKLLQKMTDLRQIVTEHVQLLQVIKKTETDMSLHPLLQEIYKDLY
Summary of the method: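 Agonism was assessed in a beta-lactamase reporter system, HEK293H cells with a stably integrated UAS-bla construct under PPARg control; the 17 h treatment at 37C preceded a 1 h room-temperature FRET substrate read.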

[5] = target: Peroxisome proliferator-activated receptor gamma (Homo sapiens) (UniProt P37231); experiment: qHTS assay to identify small molecule antagonists of the peroxisome proliferator-activated receptor gamma (PPARg) signaling pathway (AID 743191; calls by dose curve; also: series mostly up to about 63 µM; nearly all actives have a fitted effect of over 30% in size)
Summary of the method: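 GeneBLAzer PPARg UAS-bla HEK293H cells carrying a UAS-driven beta-lactamase reporter were plated at 3000 cells/well, preincubated 5 h at 37C, then given compound for 17 h at 37C; LiveBLAzer B/G FRET substrate was read after 1 h at room temperature.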

[6] = qHTS assay to identify small molecule antagonists of the peroxisome proliferator-activated receptor gamma (PPARg) signaling pathway - cell viability counter screen (AID 743194); also: nearly all actives have a fitted effect of over 55% in size; also: potency is read from the fitted curve at half-maximal effect
Summary of the method: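 PPARg-UAS-bla HEK293H cells were plated, rested 5 h at 37 C, then treated with compounds plus rosiglitazone (50 nM final) for 17 h at 37 C; viability was then read by CellTiter-Glo luminescence after 30 min at room temperature.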

[7] = qHTS assay for small molecule agonists of the antioxidant response element (ARE) signaling pathway (AID 743202; active = well fitted activation curve with a large enough effect in the signal ratio in the repeat runs, not every such curve was filed as active; the % refers to the signal ratio; also: potency is read from the fitted curve at half-maximal effect)
Summary of the method: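 Following a 16 h, 37 C exposure of reporter HepG2 cells (ARE-driven beta-lactamase, 2,000 cells/well) to compounds, FRET substrate was applied for 2 h at room temperature and fluorescence intensity recorded.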

[8] = qHTS assay for small molecule agonists of the antioxidant response element (ARE) signaling pathway - cell viability counter screen (AID 743203; calls by dose curve; also: nearly all actives have a fitted effect of over 55% in size; also: potency is read from the fitted curve at half-maximal effect)
Summary of the method: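 ATP content via CellTiter-Glo luminescence served as the viability measure. Cells: ARE-bla HepG2, 2,000 per well. Exposure: 16 hrs, 37C/5% CO2.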

[9] = qHTS assay for small molecule activators of the heat shock response signaling pathway - cell viability counter screen (AID 743209); also: nearly all actives have a fitted effect of over 50% in size
Summary of the method: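 Compounds dissolved in DMSO were added to overnight-plated HSE-bla HeLa cells and left 5 h at 37 C. Cell viability was quantified by luminescence using CellTiter-Glo.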

[10] = qHTS assay to identify small molecule agonists of the peroxisome proliferator-activated receptor delta (PPARd) signaling pathway - cell viability counter screen (AID 743211); also: nearly all actives have a fitted effect of over 55% in size
Summary of the method: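 Read-out: CellTiter-Glo luminescence, 30 min RT, measured in the same wells as the beta-lactamase reporter. Cells: GeneBLAzer PPAR delta UAS-bla HEK293H, 3000 cells/well, compound exposure 17 h at 37C.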

[11] = qHTS assay to identify small molecule antagonists of the peroxisome proliferator-activated receptor delta (PPARd) signaling pathway - cell viability counter screen (AID 743213); also: nearly all actives have a fitted effect of over 50% in size; also: potency is read from the fitted curve at half-maximal effect
Summary of the method: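 Agonist-stimulated (L165041, 300 nM final) HEK293H PPARd UAS-bla cells are exposed to compounds for 17 h at 37 C, and ATP-based luminescence (CellTiter-Glo) from the same wells reports cytotoxicity.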

[12] = qHTS assay for small molecule activators of the heat shock response signaling pathway (AID 743210; active = well fitted activation curve with a large enough effect in the signal ratio in the repeat runs, with a control signal flat, not every such curve was filed as active; the % refers to the signal ratio; also: series mostly up to about 63 µM)
Summary of the method: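 Heat shock element–beta-lactamase HeLa reporter cells; qHTS with compounds for 5 h at 37 C; detection by FRET substrate fluorescence after 2.5 h at RT.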

[13] = target: Peroxisome proliferator-activated receptor delta (Homo sapiens) (UniProt Q03181); experiment: qHTS assay to identify small molecule antagonists of the peroxisome proliferator-activated receptor delta (PPARd) signaling pathway (AID 743215; active = well fitted inhibition curve with a large enough effect in the signal ratio in the repeat runs, not every such curve was filed as active; the % refers to the signal ratio; also: series mostly up to about 62 µM)
Chain of Peroxisome proliferator-activated receptor delta (Homo sapiens) (Q03181 whole entry, looked up): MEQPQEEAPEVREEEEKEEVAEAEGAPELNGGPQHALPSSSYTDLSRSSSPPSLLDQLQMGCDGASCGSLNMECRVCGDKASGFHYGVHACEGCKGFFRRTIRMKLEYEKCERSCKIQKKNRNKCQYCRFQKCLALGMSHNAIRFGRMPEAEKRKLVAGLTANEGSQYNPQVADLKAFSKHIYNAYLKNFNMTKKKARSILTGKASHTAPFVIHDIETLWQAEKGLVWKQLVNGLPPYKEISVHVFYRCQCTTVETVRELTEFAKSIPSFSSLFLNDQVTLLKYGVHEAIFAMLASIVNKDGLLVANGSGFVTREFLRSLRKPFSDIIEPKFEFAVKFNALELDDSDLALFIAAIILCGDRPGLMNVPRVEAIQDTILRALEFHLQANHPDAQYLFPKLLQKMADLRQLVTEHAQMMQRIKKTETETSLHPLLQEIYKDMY
Summary of the method: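 Here, a reporter line (HEK293H, beta-lactamase under a UAS) measures PPARd signaling. Compounds are tested against agonist L165041 at 300 nM final concentration over 17 h at 37 C, with fluorescence read after substrate.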

[14] = qHTS assay to identify small molecule agonists of the farnesoid-X-receptor (FXR) signaling pathway - cell viability counter screen (AID 743218); also: nearly all actives have a fitted effect of over 45% in size
Summary of the method: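 Quantitative HTS counter screen measuring ATP-based viability via CellTiter-Glo luminescence in HEK 293T cells carrying a UAS-driven beta-lactamase reporter, after 16 h compound exposure at 37 C.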

[15] = target: Vitamin D3 receptor (Homo sapiens) (UniProt P11473); experiment: qHTS assay to identify small molecule agonists of the vitamin D receptor (VDR) signaling pathway (AID 743222; calls by dose curve)
Chain of Vitamin D3 receptor (Homo sapiens) (P11473 whole entry, looked up): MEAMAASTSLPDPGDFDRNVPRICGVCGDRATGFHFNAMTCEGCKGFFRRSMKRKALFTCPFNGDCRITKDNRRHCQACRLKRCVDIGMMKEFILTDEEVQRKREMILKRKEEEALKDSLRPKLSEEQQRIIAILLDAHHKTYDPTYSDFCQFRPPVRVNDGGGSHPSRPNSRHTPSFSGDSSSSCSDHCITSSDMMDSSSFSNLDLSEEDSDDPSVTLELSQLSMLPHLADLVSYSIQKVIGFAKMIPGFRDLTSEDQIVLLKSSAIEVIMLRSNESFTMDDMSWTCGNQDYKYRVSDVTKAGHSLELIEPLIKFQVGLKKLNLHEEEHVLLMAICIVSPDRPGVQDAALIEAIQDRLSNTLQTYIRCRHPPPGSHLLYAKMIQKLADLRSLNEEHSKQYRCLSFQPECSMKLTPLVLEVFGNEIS
Summary of the method: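 Tox21 cell reporter format: VDR-bla line, 16 h compound exposure in 5% CO2 at 37C, then fluorescence intensity after 2 h with LiveBLAzer B/G FRET substrate.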

[16] = target: Vitamin D3 receptor (Homo sapiens) (UniProt P11473); experiment: qHTS assay to identify small molecule antagonists of the vitamin D receptor (VDR) signaling pathway (AID 743223; active = well fitted inhibition curve with a large enough effect in the signal ratio in the repeat runs, not every such curve was filed as active; the % refers to the signal ratio)
Summary of the method: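 Beta-lactamase reporter read-out: FRET substrate fluorescence after 2 h at room temperature, following 16 h exposure of VDR-bla cells to test compound plus 3 nM (final) 1alpha,25-dihydroxyvitamin D3 agonist at 37C.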

[17] = qHTS assay to identify small molecule antagonists of the farnesoid-X-receptor (FXR) signaling pathway - cell viability counter screen (AID 743221; active = well fitted cell-killing curve with a large enough effect in the repeat runs, not every such curve was filed as active; also: nearly all actives have a fitted effect of over 50% in size)
Summary of the method: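 HEK 293T FXR-bla cells, 5 h pre-incubation; compound + CDCA 50 uM final, 16 h, 37 C; beta-lactamase FRET read first, then CellTiter-Glo luminescence, 30 min RT.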

[18] = target: Bile acid receptor (Homo sapiens) (UniProt Q96RI1); experiment: qHTS assay to identify small molecule antagonists of the farnesoid-X-receptor (FXR) signaling pathway (AID 743217; active = well fitted inhibition curve with a large enough effect in the signal ratio in the repeat runs, not every such curve was filed as active; the % refers to the signal ratio)
Chain of Bile acid receptor (Homo sapiens) (Q96RI1 whole entry, looked up): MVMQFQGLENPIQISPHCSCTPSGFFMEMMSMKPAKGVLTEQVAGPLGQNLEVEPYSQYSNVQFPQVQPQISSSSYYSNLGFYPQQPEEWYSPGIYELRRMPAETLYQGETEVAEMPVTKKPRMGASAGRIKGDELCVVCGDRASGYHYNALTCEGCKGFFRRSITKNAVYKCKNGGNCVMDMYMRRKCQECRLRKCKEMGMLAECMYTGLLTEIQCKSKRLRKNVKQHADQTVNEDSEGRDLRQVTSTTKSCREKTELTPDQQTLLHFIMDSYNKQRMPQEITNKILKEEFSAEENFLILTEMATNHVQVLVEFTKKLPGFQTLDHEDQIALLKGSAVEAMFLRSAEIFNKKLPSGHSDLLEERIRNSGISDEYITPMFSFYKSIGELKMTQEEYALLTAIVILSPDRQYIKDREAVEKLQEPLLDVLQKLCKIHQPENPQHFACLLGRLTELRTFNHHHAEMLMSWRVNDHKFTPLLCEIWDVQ
Summary of the method: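 Test compounds are pin-transferred onto FXR-bla HEK 293T cells, then chenodeoxycholic acid is added at 50 uM final. After 16 h at 37 °C, LiveBLAzer B/G substrate is applied for 2 h at room temperature and fluorescence read.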

[19] = target: Bile acid receptor (Homo sapiens) (UniProt Q96RI1); experiment: qHTS assay to identify small molecule agonists of the farnesoid-X-receptor (FXR) signaling pathway (AID 743220; active = well fitted activation curve with a large enough effect in the signal ratio in the repeat runs, not every such curve was filed as active; the % refers to the signal ratio)
Summary of the method: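 FXR-UAS-bla HEK 293T cells carrying a UAS-driven beta-lactamase reporter were plated for 5 h at 37C/5% CO2, then exposed to DMSO-dissolved Tox21 10K compounds for 16 h at 37C. A LiveBLAzer B/G FRET substrate was loaded for 2 h at room temperature before fluorescence reading.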

[20] = target: Peroxisome proliferator-activated receptor delta (Homo sapiens) (UniProt Q03181); experiment: qHTS assay to identify small molecule agonists of the peroxisome proliferator-activated receptor delta (PPARd) signaling pathway (AID 743212; calls by dose curve)
Summary of the method: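 Beta-lactamase reporter read by fluorescence (LiveBLAzer B/G FRET, 2 h, room temperature). Test agents, in DMSO, incubated at 37 C with PPARd-bla HEK293H cells.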

Structure (SMILES) | Potency [1] | Potency [2] | Potency [3] | outcome [4] | Potency [5] | Potency [6] | Potency [7] | Potency [8] | Potency [9] | Potency [10] | Potency [11] | outcome [12] | outcome [13] | Potency [14] | outcome [15] | outcome [16] | Potency [17] | Potency [18] | outcome [19] | outcome [20]
C=C1C[C@H]2[C@@H]3C=C(C)C4=CC(=O)CC[C@]4(C)[C@H]3CC[C@]2(C)[C@@]1(OC(C)=O)C(C)=O | inactive | inactive | inactive | inactive | inactive | inactive | 17.6 µM (active) and 29.8 µM (active) | inactive | inactive | inactive | inactive | – | – | – | – | – | – | – | – | –
O=C1CCc2ccccc2O1 | inactive | inactive | inactive | inactive | inactive | inactive | inactive | inactive | – | inactive | inactive | inactive | inactive | inactive | inactive | inactive | – | – | – | –
CC(=O)Nc1ccc2c(c1)Cc1cc(NC(C)=O)ccc1-2 | inactive | inactive | inactive | inactive | inactive | inactive | inactive | inactive | inactive | inactive | inactive | – | inactive | – | inactive | inactive | – | – | – | –
CCCCCCCCCCCCCO | inactive | inactive | inactive | inactive | inactive | inactive | inactive | inactive | inactive | inactive | inactive | – | inactive | inactive | inactive | inactive | – | – | – | –
CC(C)(Oc1ccc(Cl)cc1)C(=O)O | inactive | inactive | inactive | inactive | inactive | inactive | inactive | inactive | inactive | inactive | inactive | – | inactive | inactive | inactive | inactive | inactive | – | – | –
Nc1cc([N+](=O)[O-])ccc1C(=O)O | inactive | 21.7 µM (active) | inactive | inactive | inactive | inactive | inactive | inactive | inactive | inactive | inactive | inactive | inactive | inactive | inactive | inactive | – | – | – | –
C[N+](C)(C)CCO | inactive | inactive | inactive | inactive | – | inactive | inactive | inactive | inactive | inactive | inactive | – | inactive | inactive | inactive | inactive | inactive | – | – | –
Cc1ccc(/C(=C\CN2CCCC2)c2ccccn2)cc1 | inactive | inactive | inactive | inactive | inactive | inactive | – | inactive | inactive | inactive | – | – | inactive | inactive | inactive | inactive | inactive | – | – | –
CCC(Cc1c(I)cc(I)c(N)c1I)C(=O)O (configuration not stated) | inactive | inactive | inactive | inactive | – | inactive | 23.6 µM (active) | inactive | inactive | inactive | inactive | – | inactive | inactive | inactive | – | inactive | inactive | inactive | –
O=Cc1ccccc1C=O | 17.2 µM (active) | inactive | inactive | – | inactive | – | inactive | 12.2 µM (active) and inactive | – | inactive | 24.5 µM (active) and inactive | inactive | inactive | inactive | – | – | – | – | – | inactive
CNC[C@H](O)c1ccc(O)c(O)c1 | inactive | inactive | inactive | inactive | inactive | inactive | inactive | inactive | – | inactive | inactive | inactive | – | – | inactive | inactive | inactive | – | – | –
C1COCCN1 | inactive | inactive | inactive | – | – | inactive | inactive | inactive | inactive | inactive | inactive | inactive | inactive | inactive | inactive | inactive | inactive | – | – | inactive
CN(C)C | inactive | inactive | inactive | inactive | inactive | inactive | inactive | inactive | – | inactive | inactive | – | – | inactive | inactive | – | inactive | – | – | –
CC(=O)[C@H]1CC[C@H]2[C@@H]3CC=C4C[C@@H](O)CC[C@]4(C)[C@H]3CC[C@]12C | inactive | inactive | inactive | inactive | – | inactive | 12.2 µM (active) | inactive | inactive | inactive | inactive | inactive | inactive | inactive | inactive | inactive | inactive | inactive | inactive | inactive
Nc1ccc(O)c(N)c1 | 54.1 µM (active) | inactive and 1.37 µM (active) | 43.3 µM (active) | inactive | – | 43.6 µM (active) | inactive | inactive | – | inactive | inactive | – | – | – | inactive | inactive | – | – | – | –
c1ccc2ncccc2c1 | inactive | inactive | inactive | inactive | inactive | inactive | inactive | inactive | – | inactive | inactive | – | inactive | inactive | – | – | inactive | – | – | –
CC(C)[C@@H]1CC[C@@H](C)CC1=O | inactive | inactive | inactive | inactive | – | inactive | inactive | inactive | inactive | inactive | inactive | – | – | inactive | – | – | inactive | – | – | –
O=C(O)CCCC(=O)O | inactive | inactive | inactive | inactive | inactive | inactive | inactive | inactive | – | inactive | inactive | – | inactive | inactive | – | – | inactive | – | – | inactive
NC[C@H](O)c1ccc(O)c(O)c1 | inactive | inactive | inactive | inactive | inactive | inactive | – | inactive | – | inactive | inactive | – | – | inactive | – | – | inactive | – | – | –
